From PubChem BioAssay (NCATS)
Records with an inconclusive call do not appear. A call without a number means that no potency is given here. Activity calls are given as the source filed them. Calls follow the shape of the full dose curve. Bridge positions count the residues as written; N and C are the ends. Square brackets hold non-standard residues; d marks the D form. Peptide text beside a SMILES is read from it. dPhe(4-Cl) = N[C@H](Cc1ccc(Cl)cc1)C(=O)O; d2Nal = N[C@H](Cc1ccc2ccccc2c1)C(=O)O; dCit = NC(=O)NCCC[C@@H](N)C(=O)O; d3Pal = N[C@H](Cc1cccnc1)C(=O)O

Assays:
[1] = Primary qHTS for Huh7 cytotoxicity: counterscreen for inhibitors of MERS-S pseudotyped particle cell entry (AID 1479147); settings: outcome: dose series up to 57.1 µM unless noted
[2] = Primary qHTS for inhibitors of MERS-S pseudo-typed particle cell entry (AID 1479149); settings: outcome: dose series up to 57.1 µM unless noted; also: nearly all actives have a fitted effect of over 60% in size
[3] = Primary qHTS for Vero E6 cytotoxicity: counterscreen for inhibitors of SARS-S pseudo-typed particle cell entry (AID 1479150); settings: outcome: dose series up to 57.1 µM unless noted
[4] = Cytotoxicity counterscreen for inhibitors of SARS-CoV-2 cell entry (AID 1645845); settings: outcome: dose series up to 57.1 µM unless noted; also: nearly all actives have a fitted effect of over 50% in size
Summary of the method: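 ATP-content luminescence (ATPLite 1step, 15 min RT) read after 48 h compound exposure of Expi293F cells stably expressing human ACE2; normalized to cells-only wells and media-only wells.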

[5] = Primary qHTS to identify inhibitors of SARS-CoV-2 cell entry (AID 1645846); settings: SARS-CoV-2 pseudovirus cell entry assay, luminescence; activity change, negative = inhibition: at 57.1 µM (top of the series) unless noted; also: nearly all actives have a fitted effect of over 45% in size
Summary of the method: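 Entry measured by luciferase signal 48 h after adding SARS-CoV-2-S pseudotyped MLV particles to HEK293-ACE2 cells preincubated 1 h with compounds. Normalisation: bald particles and spike particles.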

| Compound | Potency [1] | Potency [2] | Potency [3] | Potency [4] | activity change, negative = inhibition [5] | Potency [5] |
| --- | --- | --- | --- | --- | --- | --- |
| C[C@@H]1NC(=O)[C@@H]2CCCN2C(=O)[C@H](CC(N)=O)NC(=O)[C@@H]2CSSC[C@H](N)C(=O)N[C@H]3CSSC[C@H](NC1=O)C(=O)N[C@@H]([C@@H](C)O)C(=O)NCC(=O)N[C@H](C(=O)N[C@@H](Cc1ccc(O)cc1)C(=O)O)CSSC[C@H](NC(=O)[C@H](Cc1ccc(O)cc1)NC(=O)[C@H](CCC(=O)O)NC3=O)C(=O)N2 (H-CCEYCCNPACTGCY-OH; disulfide 1-6, 2-10, 5-13) | inactive | inactive | inactive | inactive | -24.4% [at 27.1 µM] | – |
| CCCCCCCCCCCCCCCCCC(=O)OCCO | inactive | inactive | inactive | inactive | -12.3% | – |
| CCOC(=O)[C@@H](N)CS | inactive | inactive | inactive | inactive | -29% | – |
| CCCC(=O)Nc1c(I)cc(I)c(CC(CC)C(=O)O)c1I (stereo not given) | inactive | inactive | inactive | inactive | -27.1% | – |
| Cc1cccc(C)c1N(CCCc1cccnc1)C(=O)C(C)N (stereo not given) | inactive | inactive | inactive | inactive | -18.9% | – |
| CN1CCN(C2=Nc3ccccc3Cc3ccccc32)CC1 | inactive | inactive | inactive | inactive | -23.9% | – |
| CCC(C)(C)OC(=O)N[C@@H](Cc1c[nH]c2ccccc12)C(=O)N[C@@H](CCSC)C(=O)N[C@@H](CC(=O)O)C(=O)N[C@@H](Cc1ccccc1)C(N)=O | inactive | inactive | inactive | inactive | -23% | – |
| COC1=C(C(=O)O)N2C(=O)[C@@H](NC(=O)[C@H](N)C3=CCC=CC3)[C@H]2SC1 | inactive | inactive | inactive | inactive | -17.7% | – |
| CCN(CC)CCS(=O)(=O)[C@@H]1CCN2C(=O)c3coc(n3)CC(=O)C[C@H](O)/C=C(C)/C=C/CNC(=O)/C=C/[C@@H](C)[C@@H](C(C)C)OC(=O)[C@@H]12 | inactive | inactive | inactive | inactive | -29% | – |
| CCCCC[C@@H](O)CC[C@H]1[C@@H]2Cc3cccc(OCC(=O)O)c3C[C@@H]2C[C@@H]1O | inactive | inactive | inactive | inactive | -4.98% | – |
| CC1(C)C[C@H]1C(=O)N/C(=C\CCCCSC[C@@H](N)C(=O)O)C(=O)O | inactive | inactive | inactive | inactive | -28.6% | – |
| C[C@@H]1C[C@H]2[C@@H]3C[C@H](F)C4=CC(=O)C=C[C@]4(C)[C@@]3(Cl)[C@@H](O)C[C@]2(C)[C@H]1C(=O)COC(=O)C(C)(C)C | inactive | inactive | inactive | inactive | 1.93% | – |
| CCCCCC(O)/C=C/[C@@H]1C(CCCCCCC(=O)O)C(=O)C[C@@H]1O (stereo not given in full) | inactive | inactive | inactive | inactive | -20.3% | – |
| Cc1ccccc1-c1cc(N2CCN(C)CC2)ncc1N(C)C(=O)C(C)(C)c1cc(C(F)(F)F)cc(C(F)(F)F)c1 | inactive | inactive | inactive | inactive | 3.24% | – |
| CC(=O)N[C@H](Cc1ccc2ccccc2c1)C(=O)N[C@H](Cc1ccc(Cl)cc1)C(=O)N[C@H](Cc1cccnc1)C(=O)N[C@@H](CO)C(=O)N[C@@H](Cc1ccc(O)cc1)C(=O)N[C@H](CCCNC(N)=O)C(=O)N[C@@H](CC(C)C)C(=O)N[C@@H](CCCN=C(N)N)C(=O)N1CCC[C@H]1C(=O)N[C@H](C)C(N)=O (Ac-[d2Nal][dPhe(4-Cl)][d3Pal]SY[dCit]LRP[dA]-NH2) | inactive | inactive | inactive | inactive | -10.8% [at 27.1 µM] | – |
| CC(C)CC(NC(=O)CNC(=O)C(Cc1ccc(O)cc1)NC(=O)C(CO)NC(=O)C(Cc1c[nH]c2ccccc12)NC(=O)C(Cc1cnc[nH]1)NC(=O)C1CCC(=O)N1)C(=O)NC(CCCN=C(N)N)C(=O)N1CCCC1C(=O)NCC(N)=O (stereo not given) | inactive | inactive | inactive | inactive | -25.2% | – |
| C[N@+]12CCCC[C@@H]1CCC(=C(c1cccs1)c1cccs1)C2 | inactive | inactive | inactive | inactive | -20.7% | – |
| CCOc1cc(C(CS(C)(=O)=O)N2C(=O)c3cccc(NC(C)=O)c3C2=O)ccc1OC (stereo not given) | inactive | inactive | inactive | inactive | -21.8% | – |
| CC(C)(C)NCC(O)c1ccc(O)c(CO)n1 (stereo not given) | inactive | inactive | inactive | inactive | – | inactive |
| Cc1nccn1CCC(C(N)=O)(c1ccccc1)c1ccccc1 | inactive | inactive | inactive | inactive | -25.4% | – |
| CC(C)CCC[C@@H](C)[C@H]1CC[C@H]2[C@@H]3CC=C4C[C@@H](O)CC[C@]4(C)[C@@H]3CC[C@]12C | inactive | inactive | inactive | inactive | – | inactive |
| COc1ccc(-c2c(Cl)ncn2-c2ccc(S(N)(=O)=O)cc2)cc1F | inactive | inactive | inactive | inactive | -27% | – |
| CCCC1CC(C(=O)NC(C(C)Cl)C2OC(SC)C(OP(=O)(O)O)C(O)C2O)N(C)C1 (stereo not given) | inactive | inactive | inactive | inactive | -28.7% [at 27.1 µM] | – |
| NS(=O)(=O)c1cc2c(cc1Cl)NC(Cc1ccccc1)NS2(=O)=O (stereo not given) | inactive | inactive | inactive | inactive | -16.2% | – |
| CO[C@@H]1C[C@H](O[C@H]2[C@H](C)[C@H](O[C@@H]3O[C@@H](C)C[C@@H](N(C)C)[C@H]3OC(C)=O)[C@H](C)C[C@]3(CO3)C(=O)[C@H](C)[C@H](OC(C)=O)[C@H](C)[C@H](C)OC(=O)[C@@H]2C)O[C@H](C)[C@H]1OC(C)=O | inactive | inactive | inactive | inactive | -34.5% | – |
| O=C(O)CCC/C=C\C[C@@H]1[C@@H](/C=C/[C@@H](O)COc2cccc(Cl)c2)[C@H](O)C[C@@H]1O | inactive | inactive | inactive | inactive | – | inactive |
| CN1CC(O)c2cc(N=NC(=N)N)c(O)cc21 (stereo not given) | inactive | inactive | inactive | inactive | -23.2% | – |
